What was measured:
Test in all cases: PBM binding z-score (relative to random genomic background probes); higher = stronger binding; sequences stand for … in GC…GCGATTGACAGCGTAGAATGAAGG
[1] = test system: RARb homodimer (NR concentration 270 nM)
How it was run: (§1)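 Binding z-scores were set against random background probes. The data came from custom Agilent 4×180K protein-binding microarrays carrying double-stranded probes with 34-nt variable regions, incubated 1 h with ligand-free nuclear receptor dimers. Partner-specific antibodies detected binding, and scanned fluorescence was regression-normalized.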

[2] = test system: RARg:RXRa (NR concentration 270 nM, RXRa partner concentration 90 nM)
How it was run: as §1

[3] = test system: RARg homodimer (NR concentration 270 nM)
How it was run: as §1

[4] = test system: RXRa DBDmut IVT, anti-RXR (DBD mutation: RXRa K156A/R161A, NR concentration 90 nM)
How it was run: as §1

[5] = test system: RXRa homodimer (NR concentration 180 nM)
How it was run: as §1

[6] = test system: THRa:RXRa (NR concentration 90 nM, RXRa partner concentration 90 nM)
How it was run: as §1

[7] = test system: THRa homodimer (NR concentration 90 nM)
How it was run: as §1

[8] = test system: VDR homodimer (NR concentration 270 nM)
How it was run: as §1

| Sequence | PBM binding z-score [1] | PBM binding z-score [2] | PBM binding z-score [3] | PBM binding z-score [4] | PBM binding z-score [5] | PBM binding z-score [6] | PBM binding z-score [7] | PBM binding z-score [8] |
| --- | --- | --- | --- | --- | --- | --- | --- | --- |
| TCTCGGATGACACGAAGGTCAGAGCTTTCCAGAG | 3.15 | 2.66 | 2.31 | 0.542 | 2.48 | 1.68 | 0.229 | 0.13 |
| GCGACTGGGGCAAAGCAGGTTACCATAAGGTTGG | 1.15 | 0.472 | 0.712 | -0.374 | 0.33 | 2.84 | 0.0306 | -0.59 |
| AAAACAGGGTCACTAGGCCAGAGTAGGTACGAAT | 3.35 | 5.4 | 4.84 | 2.95 | 5.7 | 3.48 | 1.18 | 2.76 |
| CGGACTAGGTCATCCAGGACAGTGAATACATTGA | 2.76 | 3.66 | 4.36 | 1.7 | 2.43 | 3.48 | 1.79 | 1.59 |
| AGAATCAGGTTATTAAGATCAGGGAATTGCGGTC | 0.785 | 0.291 | 0.541 | 0.627 | 0.596 | 1.21 | 0.84 | 0.616 |
| AGAATGAAGTTATTAAGATCAGGGAATTGCGGTC | -0.379 | -0.168 | -0.0523 | -0.232 | 0.116 | -0.108 | -0.315 | -0.263 |
| CAAACTAGGTCAAGGTCAAAGACGGTTTGTGCCA | 5.1 | 5.82 | 6.9 | 3.16 | 5.06 | 4.34 | 3.55 | 4.1 |
| CCTAGCAGTCCAATCTGGGTCACTCAAGGCTTGA | 2.02 | 0.766 | 0.694 | 0.516 | 0.768 | 2.86 | 0.629 | 0.187 |
| GCTGCTAGGTCAACTGATGGTCCGCTAAAGCTCG | 3.41 | 4.2 | 5.3 | 1.53 | 2.8 | 2.73 | 1.26 | 0.106 |
| TGAATGAGGTTCAAGATCAGGGAACGTGGCGTCG | 0.237 | 1.24 | 0.706 | 2.14 | 1.66 | 0.882 | -0.612 | 1.64 |
| CCGACTGGGGCATAAGGTCACCATAAGCCAGCCC | 4.32 | 4.86 | 4.18 | 0.204 | 4.29 | 4.08 | 4.71 | 1.77 |
| CCTGCTAGGTCAATGGTCGGCTAAAGCAGCTCGC | 2.9 | 3.87 | 4.16 | 1.74 | 1.88 | 2.42 | 0.749 | 0.149 |
| ACAGACAAGTGAGTGAAGGTAACTCAGCTGGACG | -0.464 | -0.0696 | 0.0663 | -0.283 | -0.0064 | -0.0405 | -0.435 | -0.445 |
| TCATATAGGTAAATGCTACGTGAAAGTCCGATCT | -0.0537 | 0.346 | 0.292 | 1.58 | 0.839 | -0.0231 | 0.0102 | 0.41 |
| CGTCCAAGGTCAAAGTTCAGTGAAGAGATGACGG | 4.6 | 7.44 | 7.1 | 4.25 | 8.84 | 4.31 | 1.92 | 4.39 |
| AGCCAAAGTTCAGGACGAGGTAACGTAAAGCACG | 3.29 | 4.54 | 4.18 | 2.63 | 3.05 | 3.87 | 1.74 | 1.79 |
| CGAACTAGGTCAGAACAGGAGAGTGAAGGATGAT | 1.69 | 2.51 | 3.2 | 0.692 | 1.23 | 1.72 | 0.0817 | 0.129 |
| TCTAGTTGGTCACGCAGGTCACACACGACGGGTA | 3.63 | 3.59 | 3.7 | 1.03 | 3.08 | 2.92 | 1.81 | 1.76 |
| TCTTTTAGATCAAGCAGGTTAAGAAAGCCTGAGT | 0.0271 | 0.216 | 0.212 | 1.19 | 0.49 | 0.401 | -0.436 | 0.0126 |

| Sequence | PBM binding z-score [1] | PBM binding z-score [2] | PBM binding z-score [3] | PBM binding z-score [4] | PBM binding z-score [5] | PBM binding z-score [6] | PBM binding z-score [7] | PBM binding z-score [8] |
| --- | --- | --- | --- | --- | --- | --- | --- | --- |
| CAAACTAGGTCAAATGTCAAAGTCGAGCCAACCA | 3.4 | 5.2 | 5.17 | 2.58 | 5.14 | 3.36 | 0.944 | 1.05 |
| CGTCCAAGGTCAGAGAGGTCAGTCAATGCCGAGT | 5.37 | 6.53 | 7.2 | 3.32 | 5.76 | 4.46 | 2.83 | 5.88 |
| CGAACGAGGGCATGAGTTGAGAGCAAATGCCGAT | 0.724 | 1.46 | 1.56 | 1.8 | 1.02 | 1.25 | -0.339 | 1.26 |
| AGTCAAAGTTCACTAGGTCACGTAAGATTCAGCT | 5.29 | 6.62 | 7.17 | 4.43 | 5.44 | 3.72 | 2.54 | 4.43 |
| AACTCTAGGTAAAAGTTCAGTGAATCCCGAGGAT | 2.27 | 1.77 | 1.69 | 0.858 | 1.76 | 1.22 | 0.014 | 1.4 |
| ATCTCTAGGTAGAGTTCAGTGAAAGATCGATAGA | 1.89 | 1.61 | 1.55 | 2.18 | 1.3 | 0.946 | -0.259 | 3.41 |
| ACTTACGGGTCCACGAGGTTATAGCACGCGTATA | 1.33 | 1.43 | 0.919 | 3.07 | 1.61 | 2.26 | 1.65 | 3.37 |
| TCTCGGAGGACACGAACGTCAGAGCTTTCCAGAG | 0.309 | 0.302 | 0.872 | 0.441 | 0.094 | 1.25 | 0.208 | -0.356 |
| ATCGAAAGGTCGACGAGCTGAGTATACACCGTTT | 2.38 | 3.86 | 3.6 | 1.09 | 4.01 | 1.58 | -0.705 | 0.176 |
| TGAATGAGATTATAAGATCAGGGAACGTTGCAAA | -1.01 | -0.048 | 0.172 | -1.08 | -0.35 | -0.424 | -1.28 | -0.262 |
| TTACCAAGGTGAACGTCGTTGATCCCTCTGTAGA | 0.909 | 0.602 | 0.629 | -0.298 | 1.19 | 2.32 | 0.991 | -0.626 |
| AGAACGAGGGGAATGAGTTGATAGCACGGGTGGC | 0.0648 | 0.0895 | 0.0667 | 0.224 | 0.437 | 0.0318 | -0.151 | 0.812 |
| TCTTTTAGTTGATTAGGGCAACCGAAACAGCGGA | 1.02 | 1.27 | 1.12 | 1.2 | 0.836 | 1.07 | 0.745 | 0.435 |
| TCTAGTTGGTCAAGGAGGTCACACACGACGGGTA | 4.26 | 4.38 | 4.29 | 0.835 | 4.27 | 3.57 | 2.15 | 2.71 |
| TCATATAGGTAATACAGCTGAAAGTCGGCATCTA | -0.493 | 0.294 | 0.383 | 1.69 | 0.684 | -0.0502 | -0.127 | -0.525 |
| TCTAGCAGGTCAGAGGGTCACTCAAGAGGTACGG | 4.51 | 5.64 | 5.13 | 0.85 | 5.09 | 3.03 | 0.408 | 1.72 |
| GACACAGGGTCAAGGCCAGAGTACGCGTATTGAT | 3.64 | 5.52 | 5.02 | 2.59 | 6.19 | 3.64 | 0.875 | 2.13 |
| ATCTCTAGGTAACACGTTCAGTGAAAGAGAGGAC | 0.49 | 0.475 | 0.586 | -0.0545 | 0.391 | 0.954 | 0.748 | 0.453 |
| ATTTCTAGGTAACAAGTTCAGTGAAAGAGAGGAC | 2.14 | 1.75 | 1.66 | 1.44 | 1.12 | 1.83 | 1.35 | 3.04 |

| Sequence | PBM binding z-score [1] | PBM binding z-score [2] | PBM binding z-score [3] | PBM binding z-score [4] | PBM binding z-score [5] | PBM binding z-score [6] | PBM binding z-score [7] | PBM binding z-score [8] |
| --- | --- | --- | --- | --- | --- | --- | --- | --- |
| CAAACTAGGTCAAGGTAAAAGTCGGTTTGTGCCA | 3.47 | 3.84 | 5.09 | 1.52 | 2.93 | 3.03 | 1.49 | 0.742 |
| CCTATTAGTTGACCATAACGGCAACCGAAGCTCG | 1.01 | 0.618 | 0.817 | 0.595 | 0.625 | 0.388 | 0.93 | 1.08 |
| ACTAGTTTGTCAGCTGAGGTCACACACAATTCGG | 3.94 | 3.85 | 3.7 | 1.98 | 4.13 | 4.42 | 5.24 | 3.53 |
| AGTCAAAGTTCATTTAGGTAACGTAAGATATGCT | 3.77 | 5.03 | 5.39 | 4.96 | 4.35 | 3.29 | 1.03 | 5.45 |
| CCGACTGGGGCAGAAAGGTTACCATCCCATCCGG | 2.3 | 1.44 | 1.19 | -1.13 | 1.48 | 0.817 | -0.666 | -0.162 |
| CCTCGGAGGACAACAGGAGGTGAGAGCTGCCAGA | 1.05 | 0.71 | 1.35 | -0.141 | -0.117 | 1.44 | 0.525 | -0.285 |
| CAAACTAGGTGAAGAGGTCAAAGTCCGCTTCCCG | 4.7 | 5.44 | 3.96 | 1.73 | 5.48 | 3.86 | 1.42 | 3.38 |
| GCTTACGGGTCAAAGGTTGTAGCATGAATAGAAT | 2.84 | 5.74 | 4.09 | 2.43 | 8.07 | 3.2 | 0.00313 | 0.93 |
| CAAACTAGTTCAAAGGTCAAAGTCGAGCCAACCA | 4.9 | 7.49 | 6.13 | 3.58 | 9.59 | 4.16 | 1.06 | 3.89 |
| ACTTACGGGACAACGAGGTTATAGCACGCGTATA | 1.17 | 0.768 | 1.24 | 0.749 | 1.03 | 1.69 | 0.953 | 1.94 |
| TCTTGTAGATCAGCAGGTTCAGAAAGCTGGCCAA | -0.402 | -0.138 | -0.569 | 0.668 | 0.303 | 0.00022 | -0.821 | 1.58 |
| GCGACTGGGGCATCAGCAGGCTACCATAACTTAA | 0.21 | -0.0453 | 0.15 | -0.185 | -0.168 | -0.0992 | 0.158 | -0.693 |
| GGAAAGAGGGCAAGTTGATAGCAGAGTTTGATGG | 2.23 | 2.23 | 3 | 1.94 | 1.43 | 1.02 | 0.275 | 1.93 |
| CCTAGCGGGCCAGGGTCACTCAAGCATTTCGCTT | 2.48 | 3.06 | 2.4 | -0.0113 | 3.72 | 2.72 | 1.19 | 1.28 |
| AGAAGGAGGTTATACGTAGATCAGGGAAGAAAGT | 1.26 | 1.3 | 1.11 | 0.234 | 1.59 | 1.28 | 0.665 | 0.752 |
| ATATGTAGGATACATCCGGGTCATTCAGGCTATG | 2.18 | 1.58 | 1.43 | 0.223 | 1.95 | 2.99 | 1.95 | 2.23 |
| AGCCAAAGTTCACTAGGTAACGTAAGATTCAGCT | 3.85 | 4.99 | 5.83 | 4.29 | 3.74 | 1.91 | -0.25 | 3.46 |
| ATCTCTAGGTAAAGATAGTTCAGTAAATGCAAAT | 1.08 | 0.439 | 0.876 | 0.336 | 0.446 | 0.803 | 0.595 | 0.651 |
